Measurements from PMC7862700, “An all-to-all approach to the identification of sequence-specific readers for epigenetic DNA modifications on cytosine”.

What was measured:
Assay in all cases: DAPPL (digital affinity profiling via proximity ligation, sequencing); 10 mM Tris-HCl pH 7.5, 50 mM NaCl, 1 mM DTT, 4% glycerol, room temperature, 30 min; GST-TFs on glutathione beads, 16-mer random dsDNA library, 0.1% formaldehyde crosslink after washing; high values mean tight binding
Details in all cases: protein: recombinant; tags: N-terminal GST; dsDNA, one strand shown
ERF = target: T1, ERF (Homo sapiens, UniProt P50548 1-548)
T1 sequence: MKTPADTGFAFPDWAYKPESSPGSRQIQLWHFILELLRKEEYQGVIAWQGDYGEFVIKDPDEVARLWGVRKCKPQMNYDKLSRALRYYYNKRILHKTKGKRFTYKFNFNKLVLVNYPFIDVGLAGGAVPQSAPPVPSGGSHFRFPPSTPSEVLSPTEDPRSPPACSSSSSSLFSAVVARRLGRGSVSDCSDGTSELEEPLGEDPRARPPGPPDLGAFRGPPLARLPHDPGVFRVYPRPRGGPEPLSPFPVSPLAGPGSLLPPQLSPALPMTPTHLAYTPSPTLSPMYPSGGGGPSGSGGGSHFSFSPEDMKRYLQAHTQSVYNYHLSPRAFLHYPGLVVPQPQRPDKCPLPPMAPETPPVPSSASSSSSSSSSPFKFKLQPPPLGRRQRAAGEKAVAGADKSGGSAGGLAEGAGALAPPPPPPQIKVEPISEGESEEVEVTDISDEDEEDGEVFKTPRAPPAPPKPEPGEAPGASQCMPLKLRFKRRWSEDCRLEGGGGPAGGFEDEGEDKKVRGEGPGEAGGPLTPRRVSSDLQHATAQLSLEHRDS
Procedure, shortened: (§1)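 Beads coated with glutathione captured GST-fused human transcription factors that had been expressed in yeast, and the factors were then given DNA barcodes and pooled with a tag-only sample. The pools were incubated with 200 nmole of a random double-stranded 16-mer DNA library in Tris/NaCl/DTT/glycerol buffer for 30 min at room temperature, washed, crosslinked with 0.1% formaldehyde and proximity-ligated with BsaI/T4 ligase at 37 °C for 1 h. PCR amplification and Illumina NextSeq500 sequencing came last. Binding signal is each hexamer's read frequency for a factor divided by its frequency for the tag-only sample.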

ETV3L = target: T2, ETV3L (Homo sapiens, UniProt Q6ZN32 1-361)
T2 sequence: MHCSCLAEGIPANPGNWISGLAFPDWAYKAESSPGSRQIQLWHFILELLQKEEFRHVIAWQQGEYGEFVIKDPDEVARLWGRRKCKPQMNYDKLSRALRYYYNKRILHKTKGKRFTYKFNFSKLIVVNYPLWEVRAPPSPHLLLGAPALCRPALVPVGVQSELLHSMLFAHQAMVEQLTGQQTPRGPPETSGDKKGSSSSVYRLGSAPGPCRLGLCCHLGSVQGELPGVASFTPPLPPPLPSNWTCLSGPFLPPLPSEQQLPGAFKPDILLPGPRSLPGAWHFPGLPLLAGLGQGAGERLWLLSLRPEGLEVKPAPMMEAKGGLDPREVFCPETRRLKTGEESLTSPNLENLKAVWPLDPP
Procedure, shortened: as §1

ETS2 = target: T3, ETS2 (Homo sapiens, UniProt P15036 1-469)
T3 sequence: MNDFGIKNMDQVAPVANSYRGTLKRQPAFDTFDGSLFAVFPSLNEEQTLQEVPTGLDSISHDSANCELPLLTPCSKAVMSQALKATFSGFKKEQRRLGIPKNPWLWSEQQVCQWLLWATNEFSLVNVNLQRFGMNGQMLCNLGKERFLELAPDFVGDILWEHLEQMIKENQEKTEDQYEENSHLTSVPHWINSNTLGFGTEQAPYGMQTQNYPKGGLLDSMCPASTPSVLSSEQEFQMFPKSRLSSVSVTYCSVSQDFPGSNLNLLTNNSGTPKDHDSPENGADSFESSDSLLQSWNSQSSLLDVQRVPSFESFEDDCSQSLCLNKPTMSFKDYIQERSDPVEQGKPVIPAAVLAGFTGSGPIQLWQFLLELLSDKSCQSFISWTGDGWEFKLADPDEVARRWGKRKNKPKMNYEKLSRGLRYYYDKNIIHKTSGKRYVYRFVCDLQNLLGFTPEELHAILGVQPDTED
Procedure, shortened: as §1

SPDEF = target: T4, SPDEF (Homo sapiens, UniProt O95238 1-335)
T4 sequence: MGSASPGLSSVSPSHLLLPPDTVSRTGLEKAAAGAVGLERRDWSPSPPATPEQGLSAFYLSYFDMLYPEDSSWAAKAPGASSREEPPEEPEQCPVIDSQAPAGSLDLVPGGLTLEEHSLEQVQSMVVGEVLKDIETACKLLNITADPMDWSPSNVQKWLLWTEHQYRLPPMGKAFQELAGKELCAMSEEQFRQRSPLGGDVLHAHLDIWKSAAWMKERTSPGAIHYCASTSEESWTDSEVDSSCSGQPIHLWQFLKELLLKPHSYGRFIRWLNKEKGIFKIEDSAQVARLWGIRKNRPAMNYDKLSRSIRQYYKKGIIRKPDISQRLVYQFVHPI
Procedure, shortened: as §1

ETV7 = target: T5, ETV7 (Homo sapiens, UniProt Q9Y603 1-341)
T5 sequence: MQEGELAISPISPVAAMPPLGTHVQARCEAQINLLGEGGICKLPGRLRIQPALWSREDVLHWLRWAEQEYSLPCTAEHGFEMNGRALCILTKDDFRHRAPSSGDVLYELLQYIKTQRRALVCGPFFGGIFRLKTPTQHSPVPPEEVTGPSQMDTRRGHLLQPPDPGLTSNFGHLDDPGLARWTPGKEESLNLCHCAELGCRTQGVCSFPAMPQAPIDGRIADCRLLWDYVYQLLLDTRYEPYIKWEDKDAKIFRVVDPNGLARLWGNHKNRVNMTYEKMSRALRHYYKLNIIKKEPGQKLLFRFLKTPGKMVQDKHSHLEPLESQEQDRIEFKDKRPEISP
Procedure, shortened: as §1

ELF5 = target: T6, ELF5 (Homo sapiens, UniProt Q9UKW6-2 1-255)
T6 sequence: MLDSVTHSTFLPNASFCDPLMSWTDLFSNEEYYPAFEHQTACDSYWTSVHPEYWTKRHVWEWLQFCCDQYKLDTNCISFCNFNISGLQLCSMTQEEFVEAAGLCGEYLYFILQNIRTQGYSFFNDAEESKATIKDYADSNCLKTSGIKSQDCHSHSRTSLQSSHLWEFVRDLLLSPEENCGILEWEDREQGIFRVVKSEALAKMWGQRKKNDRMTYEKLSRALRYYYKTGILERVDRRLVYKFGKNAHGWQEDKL
Procedure, shortened: as §1

ETV3 = target: T7, ETV3 (Homo sapiens, UniProt P41162-2 1-143)
T7 sequence: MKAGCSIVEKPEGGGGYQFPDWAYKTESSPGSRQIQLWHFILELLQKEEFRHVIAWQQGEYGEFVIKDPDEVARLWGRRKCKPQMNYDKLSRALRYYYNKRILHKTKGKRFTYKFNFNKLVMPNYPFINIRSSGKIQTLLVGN
Procedure, shortened: as §1

ETV6 = ETV6 (Homo sapiens, UniProt P41212 1-452)
ETV6, sequence (P41212 whole entry): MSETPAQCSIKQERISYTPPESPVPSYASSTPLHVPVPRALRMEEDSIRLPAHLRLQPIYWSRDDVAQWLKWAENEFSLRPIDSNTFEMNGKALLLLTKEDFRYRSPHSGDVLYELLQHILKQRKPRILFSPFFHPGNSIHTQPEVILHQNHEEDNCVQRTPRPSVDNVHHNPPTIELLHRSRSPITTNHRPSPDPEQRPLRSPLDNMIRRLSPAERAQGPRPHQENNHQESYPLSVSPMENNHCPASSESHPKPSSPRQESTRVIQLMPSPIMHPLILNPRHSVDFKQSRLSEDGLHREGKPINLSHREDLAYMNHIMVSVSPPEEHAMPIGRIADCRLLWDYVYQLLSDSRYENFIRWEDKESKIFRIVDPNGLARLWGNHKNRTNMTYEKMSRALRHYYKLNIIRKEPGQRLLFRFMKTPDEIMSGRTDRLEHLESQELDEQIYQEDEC
Procedure, shortened: as §1

Sequence | binding signal (ERF) | binding signal (ETV3L) | binding signal (ETS2) | binding signal (SPDEF) | binding signal (ETV7) | binding signal (ELF5) | binding signal (ETV3) | binding signal (ETV6)
CAAATG | 1.25 fold enrichment (6-mer frequency, TF over GST control) | 1.11 fold enrichment (6-mer frequency, TF over GST control) | 1.15 fold enrichment (6-mer frequency, TF over GST control) | 1.19 fold enrichment (6-mer frequency, TF over GST control) | 1.2 fold enrichment (6-mer frequency, TF over GST control) | 1.1 fold enrichment (6-mer frequency, TF over GST control) | 1.13 fold enrichment (6-mer frequency, TF over GST control) | 1.18 fold enrichment (6-mer frequency, TF over GST control)
AACAGG | 1.16 fold enrichment (6-mer frequency, TF over GST control) | 1.15 fold enrichment (6-mer frequency, TF over GST control) | 1.13 fold enrichment (6-mer frequency, TF over GST control) | 1.31 fold enrichment (6-mer frequency, TF over GST control) | 1.15 fold enrichment (6-mer frequency, TF over GST control) | 1.24 fold enrichment (6-mer frequency, TF over GST control) | 1.25 fold enrichment (6-mer frequency, TF over GST control) | 1.29 fold enrichment (6-mer frequency, TF over GST control)
GTGACC | 1.24 fold enrichment (6-mer frequency, TF over GST control) | 1.26 fold enrichment (6-mer frequency, TF over GST control) | 1.25 fold enrichment (6-mer frequency, TF over GST control) | 1.32 fold enrichment (6-mer frequency, TF over GST control) | 1.3 fold enrichment (6-mer frequency, TF over GST control) | 1.25 fold enrichment (6-mer frequency, TF over GST control) | 1.38 fold enrichment (6-mer frequency, TF over GST control) | 1.1 fold enrichment (6-mer frequency, TF over GST control)
ATTCCC | 1.28 fold enrichment (6-mer frequency, TF over GST control) | 1.53 fold enrichment (6-mer frequency, TF over GST control) | 1.25 fold enrichment (6-mer frequency, TF over GST control) | 1.37 fold enrichment (6-mer frequency, TF over GST control) | 1.29 fold enrichment (6-mer frequency, TF over GST control) | 1.5 fold enrichment (6-mer frequency, TF over GST control) | 1.51 fold enrichment (6-mer frequency, TF over GST control) | 1.38 fold enrichment (6-mer frequency, TF over GST control)
TCACCC | 1.2 fold enrichment (6-mer frequency, TF over GST control) | 1.16 fold enrichment (6-mer frequency, TF over GST control) | 1.13 fold enrichment (6-mer frequency, TF over GST control) | 1.23 fold enrichment (6-mer frequency, TF over GST control) | 1.04 fold enrichment (6-mer frequency, TF over GST control) | 1.07 fold enrichment (6-mer frequency, TF over GST control) | 1.14 fold enrichment (6-mer frequency, TF over GST control) | 1.05 fold enrichment (6-mer frequency, TF over GST control)
CGGATA | 1.17 fold enrichment (6-mer frequency, TF over GST control) | 1.13 fold enrichment (6-mer frequency, TF over GST control) | 1.3 fold enrichment (6-mer frequency, TF over GST control) | 1.93 fold enrichment (6-mer frequency, TF over GST control) | 1.09 fold enrichment (6-mer frequency, TF over GST control) | 1.37 fold enrichment (6-mer frequency, TF over GST control) | 1.33 fold enrichment (6-mer frequency, TF over GST control) | 1.21 fold enrichment (6-mer frequency, TF over GST control)
GCTGCT | 1.11 fold enrichment (6-mer frequency, TF over GST control) | 1.43 fold enrichment (6-mer frequency, TF over GST control) | 1.43 fold enrichment (6-mer frequency, TF over GST control) | 1.21 fold enrichment (6-mer frequency, TF over GST control) | 1.21 fold enrichment (6-mer frequency, TF over GST control) | 1.23 fold enrichment (6-mer frequency, TF over GST control) | 1.2 fold enrichment (6-mer frequency, TF over GST control) | 1.27 fold enrichment (6-mer frequency, TF over GST control)
